An excerpt weighted towards active compounds, which were near 4.8% of everything screened.
NR1D1 modulator: modulates human Rev-erb alpha binding to DNA. activity, % at 10 µM. P20393. actives 0.79% (n = 370,000). AID 1259318. Rev-erbα–FITC-DNA binding, fluorescence polarization, 90 min;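 active means activity above about 14%, limit read from the data; passing the limit was not always enough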;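 further: 0% = DMSO wells with 35 nM protein and 100% = DMSO wells with 750 nM protein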
DAX1 inh-1: DAX1 (NR0B1) inhibition, primary screen; HEK293T StAR-luciferase reporter, SF-1/DAX-1 repression relief; inhibition, % at 6.8 µM; actives 1.1% (n = 370,000); AID 652010;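 active means inhibition above the mean over all tested compounds plus 3 SD, cut at about 3.6% in these data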;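 further: 0% = DAX-1 cells with DMSO and 100% = cells lacking DAX-1 with DMSO; higher inhibition means more luminescence from relief of DAX-1 repression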
DAX1 inh-2: inhibitors of human orphan nuclear receptor DAX1 (NR0B1); P51843; HEK293 Gal4-DAX1 luciferase reporter, luminescence; inhibition, % at 6.75 µM; actives 0.99% (n = 340,000);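 active means inhibition above the mean over all tested compounds plus 3 SD, cut at about 4.2% in these data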;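 further: 0% = DAX1-transfected cells with DMSO and 100% = empty-vector control cells with DMSO; inhibition shows as a rise in luminescence from relieved DAX1 repression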
Target sequence (P51843 207-470 limits assumed): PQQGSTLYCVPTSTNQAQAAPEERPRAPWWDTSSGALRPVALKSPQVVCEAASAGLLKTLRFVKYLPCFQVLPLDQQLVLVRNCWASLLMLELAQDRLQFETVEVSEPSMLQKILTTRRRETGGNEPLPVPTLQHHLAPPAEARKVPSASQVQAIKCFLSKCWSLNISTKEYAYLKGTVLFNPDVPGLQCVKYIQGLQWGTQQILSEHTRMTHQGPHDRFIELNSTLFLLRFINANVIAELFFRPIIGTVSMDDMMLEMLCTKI
hcDAF-12 act: H. contortus DAF-12 activation, primary screen; HEK293 hcDAF-12 lit1-tk-luc reporter, luminescence; 0% DMSO, 100% Δ7-dafachronic acid; activation, % at 6.8 µM; actives 1.4% (n = 370,000); AID 652067;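 active means activation above the mean of all tested compounds plus 3 SD, cut at about 5.5% in these data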;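 further: 100% = response to 3 µM Δ7-dafachronic acid high control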
ssDAF12 agonist: activates DAF-12 receptor from parasite S. stercoralis. HEK293 ssDAF-12/GRIP1 lit1-tk-luc reporter, luminescence; % of 3 µM dafachronic acid response. activation, % at 6.8 µM. actives 1% (n = 370,000);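 active means activation above the mean over all tested compounds plus 3 SD, cut at about 0.9% in these data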;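 further: 0% = DMSO-only wells and 100% = 3 µM delta7-dafachronic acid wells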
hgDAF12 agonist: activates the H. glycines DAF-12 receptor ligand-binding domain; HEK293 GAL4-hgDAF12 UAS-luciferase reporter, agonist luminescence; normalized to butyrate control; activation, % at 6.8 µM; actives 1.8% (n = 370,000); AID 687014;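 active means activation above a cutoff set at the mean of all screened compounds plus 3 SD, cut at about 10% in these data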;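 further: 0% = DMSO wells and 100% = sodium butyrate wells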
NR1D1 mod conf: confirmation of modulators of human Rev-erb alpha DNA binding | shares compounds with NR1D1 modulator | Rev-erb alpha FITC-DNA binding, fluorescence polarization, 90 min | activation, % at 25 µM | actives 61% (n = 3,000);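 active means activation at or above a set limit, or at least 3 SD above the negative control mean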;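 further: 0% = 35 nM protein with DMSO and 100% = 750 nM protein high control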
RORg DNA counter: affects RORgamma DNA binding in a Rev-erb alpha counter-screen | shares compounds with NR1D1 modulator | purified RORgamma protein-FITC-DNA binding, fluorescence polarization | IC50, µM | actives 8% (n = 910);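 active means Compounds whose fitted half-maximal concentration for disrupting protein-DNA binding is below 10 micromolar; the record names Rev-erb in its text, so the target is in doubt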
* hit, by the source's call.

Results for COc1ccccc1Oc1ccc2c(c1)C(=O)N(c1ccc(Br)c3cccnc13)C2=O ?
NR1D1 modulator: 39*; DAX1 inh-1: 0; DAX1 inh-2: 1; hcDAF-12 act: -1; ssDAF12 agonist: -1; hgDAF12 agonist: 3; NR1D1 mod conf: 22*

Results for CC(C)(C)OC(=O)N1CCC[C@@H]1C(=O)N1CCC[C@@H]1C(=O)NCc1ccccc1 ?
NR1D1 modulator: -4; DAX1 inh-1: -1; hcDAF-12 act: -2; ssDAF12 agonist: -1; hgDAF12 agonist: -1

How did CCOC(=O)c1nn(-c2ccc(Cl)cc2)c2nc(CC)c(C#N)c(=O)n12 do in these assays?
NR1D1 modulator: 33*; DAX1 inh-1: -1; DAX1 inh-2: 1; hcDAF-12 act: -2; ssDAF12 agonist: -2; hgDAF12 agonist: -1; NR1D1 mod conf: 6

Results for Cc1cc(NC(=O)c2ccccc2F)nc2c1c(=O)oc1ccccc12 ?
NR1D1 modulator: 32*; DAX1 inh-1: 0; DAX1 inh-2: 0; hcDAF-12 act: 1; ssDAF12 agonist: 0; hgDAF12 agonist: 4; NR1D1 mod conf: 5

What do the screens show for `CCOC(=O)/C(=C\C=C1/Sc2ccccc2N1CC)C(C)=O`?
NR1D1 modulator: 27*; DAX1 inh-1: -2; DAX1 inh-2: 0; hcDAF-12 act: -3; ssDAF12 agonist: -2; hgDAF12 agonist: -2; NR1D1 mod conf: 6

Results for C/C(N)=C(/C#N)C(=O)CSc1nc2ccccc2c(=O)n1-c1ccc(C)c(Cl)c1 ?
NR1D1 modulator: 78*; DAX1 inh-1: 0; DAX1 inh-2: 0; hcDAF-12 act: -1; ssDAF12 agonist: -1; hgDAF12 agonist: 4; NR1D1 mod conf: 31*; RORg DNA counter: inactive

What do the screens show for `COc1ccccc1-c1ccc2c(c1)C(C)(Cc1cccc(C#N)c1)C(=O)N2` (stereo not drawn)?
NR1D1 modulator: 46*; DAX1 inh-1: -1; hcDAF-12 act: 0; ssDAF12 agonist: -1; hgDAF12 agonist: 0; NR1D1 mod conf: 43*; RORg DNA counter: >40

How did CCOC(=O)Nc1cc(=O)c([N+](=O)[O-])c(N)[nH]1 do in these assays?
NR1D1 modulator: -2; DAX1 inh-1: 1; hcDAF-12 act: -1; ssDAF12 agonist: -1; hgDAF12 agonist: -2

What do the screens show for `O=C(NCCc1c[nH]c2ccccc12)OCc1cn(-c2ccc(F)cc2F)nn1`?
NR1D1 modulator: -1; DAX1 inh-1: -1; hcDAF-12 act: -2; ssDAF12 agonist: -1; hgDAF12 agonist: 1

What do the screens show for `C=CCn1c(=NC(=O)c2cccs2)sc2cccc(OC)c21`?
NR1D1 modulator: -4; DAX1 inh-1: 0; DAX1 inh-2: -1; hcDAF-12 act: 1; ssDAF12 agonist: 0; hgDAF12 agonist: 2

How did O=S(=O)(c1ccc(C(F)(F)F)cc1)N1CCCc2nc(-c3ccc(Br)cc3)ccc21 do in these assays?
NR1D1 modulator: -1; DAX1 inh-1: 0; hcDAF-12 act: 0; ssDAF12 agonist: 0; hgDAF12 agonist: 4

Results for Cc1ccc(N/N=C(\C#N)C(N)=S)cc1C ?
NR1D1 modulator: 1; DAX1 inh-1: 0; DAX1 inh-2: 1; hcDAF-12 act: 3; ssDAF12 agonist: -2; hgDAF12 agonist: 5

How did CCN(CC)C(=O)CCSc1nnc(-c2ccncc2)o1 do in these assays?
NR1D1 modulator: -6; DAX1 inh-1: 0; DAX1 inh-2: 0; hcDAF-12 act: 4; ssDAF12 agonist: -1; hgDAF12 agonist: -2

Results for ON=Cc1ccnc2ccccc12 ?
NR1D1 modulator: -8; DAX1 inh-1: 0; DAX1 inh-2: 2; hcDAF-12 act: -1; ssDAF12 agonist: -1; hgDAF12 agonist: 0

How did Cc1cc2cc3c(cc2nc1SCC(=O)N1c2ccccc2CC1C)OCO3 (stereo not drawn) do in these assays?
NR1D1 modulator: 7; DAX1 inh-1: -1; DAX1 inh-2: 0; hcDAF-12 act: 0; ssDAF12 agonist: -2; hgDAF12 agonist: -1

How did Cc1cc(N(C)C)cc(C)c1N=Nc1cc[n+]([O-])cc1 do in these assays?
NR1D1 modulator: 27*; DAX1 inh-1: -1; DAX1 inh-2: 2; hcDAF-12 act: -1; ssDAF12 agonist: -1; hgDAF12 agonist: 1; NR1D1 mod conf: 24*

Results for COc1ccccc1-c1ccc2c(c1)C(C)(Cc1cc(Cl)ccc1C(F)(F)F)C(=O)N2 (stereo not drawn) ?
NR1D1 modulator: 43*; DAX1 inh-1: -1; hcDAF-12 act: -2; ssDAF12 agonist: -1; hgDAF12 agonist: -4; NR1D1 mod conf: 62*; RORg DNA counter: inactive

Results for Cc1ccc(S(=O)(=O)C2CCN(c3nc(-c4cccs4)nc4ccccc34)CC2)cc1 ?
NR1D1 modulator: 4; hcDAF-12 act: -2; ssDAF12 agonist: -2; hgDAF12 agonist: 0

How did Cc1sc2nc(N3CCOCC3)[nH]c(=O)c2c1-c1ccccc1 do in these assays?
NR1D1 modulator: 94*; DAX1 inh-1: 0; DAX1 inh-2: -1; hcDAF-12 act: -2; ssDAF12 agonist: -1; hgDAF12 agonist: -2; NR1D1 mod conf: 128*; RORg DNA counter: >40

Results for COc1cccc(CNC(=O)Cn2c(=O)c3cccn3c3ccccc32)c1 ?
NR1D1 modulator: 19*; DAX1 inh-1: 2; DAX1 inh-2: 0; hcDAF-12 act: -1; ssDAF12 agonist: -1; hgDAF12 agonist: -2; NR1D1 mod conf: -4

How did Cc1ccccc1/C=C1\SC(=S)N(/N=C/c2cc([N+](=O)[O-])ccc2O)C1=O do in these assays?
NR1D1 modulator: 22*; DAX1 inh-1: 0; DAX1 inh-2: 0; hcDAF-12 act: -1; ssDAF12 agonist: -1; hgDAF12 agonist: 0; NR1D1 mod conf: 4

How did Cc1ccc2c(c1)-c1c(cnn1CC(=O)O)CO2 do in these assays?
NR1D1 modulator: -1; DAX1 inh-1: 1; DAX1 inh-2: 1; hcDAF-12 act: -1; ssDAF12 agonist: 0; hgDAF12 agonist: -2

What do the screens show for `C/C(=N\NC(=O)c1nnn(-c2nonc2N)c1-c1ccccc1)c1cccnc1`?
NR1D1 modulator: -1; DAX1 inh-1: 0; DAX1 inh-2: 1; hcDAF-12 act: 1; ssDAF12 agonist: -1; hgDAF12 agonist: 3

Screening data deposited in PubChem by several laboratories.
